# Values joined by “and” are separate entries in the source; they are usually repeats but may differ in a detail not shown here. Equal entries are not always repeated. Records with an inconclusive call do not appear. Active and inactive are the calls of the source. Unless noted, no rule for the calls is given here.
# Experiments:
# [1] = viability loss in pontine glioma line – cell-based, SU-DIPG-XVII, MIPE5.0, CellTiter-Glo, qHTS, dose response (AID 1347060; cut-off not given, nearly all actives have AC50 up to about 26 µM;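 also: cells exposed to compound for 48 hours before viability readout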); settings: CellTiter-Glo ATP luminescence
# [2] = viability loss in pontine glioma line – cell-based, SU-DIPG-XXV, MIPE5.0, CellTiter-Glo, qHTS, dose response (AID 1347065; cut-off not given, nearly all actives have AC50 up to about 26 µM;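 also: cells exposed to compound for 48 hours before ATP readout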); settings: CellTiter-Glo ATP luminescence
# [3] = JHH-DIPG-1 glioma cell viability, MIPE5.0 library, CellTiter-Glo luminescence, qHTS (AID 1347067; cut-off not given, nearly all actives have AC50 up to about 26 µM;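 also: cells exposed to compound for 48 hours before readout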); settings: JHH-DIPG-1 glioma viability, CellTiter-Glo ATP luminescence
# [4] = growth inhibition, single agents and combos, CRL2098, cell-based, BGB or cisplatin IC20 combos, synergistic combos for chromothripsis tumors (AID 1671454; in the data active = inhibition above about 80%;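 also: cells exposed for 96 h before readout; 0% = vehicle DMSO and 100% = killing by high DMSO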); settings: CRL2098 osteosarcoma cells, drug combinations, stronger effect = higher value
# [5] = growth inhibition, single agents and combos, HD-MB03, cell-based, BGB or cisplatin IC20 combos, synergistic combos for chromothripsis tumors (AID 1671455; in the data active = inhibition above about 83%;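 also: 0% = vehicle DMSO and 100% = high DMSO as cytotoxic control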); settings: HD-MB03 medulloblastoma cells, stronger effect = higher value
# [6] = growth inhibition, single agents and combos, UWB1.289, cell-based, BGB or cisplatin combos, synergistic combos for chromothripsis tumors (AID 1671456; in the data active = inhibition above about 80%;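 also: cells exposed to compound for four days; 0% = vehicle DMSO and 100% = killing by high DMSO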); settings: UWB1.289 ovarian carcinoma cells, stronger effect = higher value
# [7] = growth inhibition, single agents and combos, LFS_MB_2R, cell-based, cisplatin combos, synergistic combos for chromothripsis tumors (AID 1671457; in the data active = inhibition above about 80%;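 also: cells exposed to compound for four days before readout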); settings: LFS_MB_2R medulloblastoma cells, stronger effect = higher value
# [8] = UWB1.289_BRCA1 ovarian cancer growth, cell-based, BGB or cisplatin combinations (AID 1671459; in the data active = inhibition above about 80%); settings: UWB1.289 BRCA1 ovarian carcinoma, drug combinations, stronger effect = higher value
# [9] = drug combination toxicity in non-malignant astrocytes – cell-based, BGB or cisplatin IC20 combos, cytotoxicity control for chromothriptic childhood tumor combination screen (AID 1671460; in the data active = inhibition above about 80%;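 also: cells exposed to compounds for 96 hours before viability readout; 0% = vehicle and 100% = killing control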); settings: Human astrocytes, viability inhibition, drug combinations, at 0.5 µM, stronger effect = higher value
# [10] = growth inhibition of DIPG cells – cell-based, MIPE4.0 library, CellTiter-Glo luminescence, qHTS (AID 1347066; cut-off not given, nearly all actives have AC50 up to about 30 µM;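 also: cells exposed to compound for 48 hours before readout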); settings: SU-DIPG-VI viability, CellTiter-Glo ATP luminescence
# [11] = growth inhibition of DIPG cells – cell-based, MIPE5.0 library, qHTS (AID 1347068; cut-off not given, nearly all actives have IC50 up to about 30 µM); settings: SU-DIPG-XXV viability
# [12] = compounds altering circadian rhythm period length – cell-based, LOPAC library, luminescence reporter (AID 2774); settings: circadian reporter cells, at 7 µM, actives lie on both sides;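 also: values are relative to mean of DMSO wells on each plate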
# [13] = tested on: Hepatitis C virus NS3 helicase; experiment: blockers of NS3h binding to ssDNA – biochemical, fluorescence polarization, LOPAC1280 library, primary screen (AID 687035; in the data active = inhibition above about 37%); settings: Purified HCV NS3 helicase, Cy5-dT15 ssDNA binding fluorescence polarization; stronger effect = higher value; concentration not given here
# [14] = compounds altering Cy5-DNA-NS3h complex signal – biochemical, LOPAC1280, artefact control for HCV NS3 helicase inhibitor project (AID 687037); settings: Cy5-DNA-NS3h complex fluorescence interference counterscreen
# [15] = blockers of cellular phospholipid synthesis – cell-based, LOPAC library, screen 4, primary screen (AID 1347384); settings: animal cells, phospholipid biosynthesis inhibition screen; at 10 µM
# [16] = blockers of polyQ-driven CASP3 activation – cell-based (AID 1583); settings: polyglutamine-induced caspase-3 activation, cell assay; stronger effect = higher value;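 tested at 10 µM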
# [17] = yeast 75Q aggregation reduction – 75Q-TubU reporter (AID 1593); settings: Yeast 75Q polyglutamine aggregation reporter
# [18] = blockers of cytochrome c efflux from mitochondria – biochemical, purified mitochondria (AID 1603); settings: stronger effect = lower value;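 also: mouse liver mitochondria challenged with calcium chloride; signal normalized to the plate average as 100%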
# [19] = polyglutamine aggregate formation blockers (AID 1604); settings: polyglutamine-induced protein aggregation inhibition assay; stronger effect = higher value; tested at 2.5 µM
# [20] = molecular target: ATP-dependent translocase ABCB1 (Homo sapiens) (UniProt P08183); experiment: P-glycoprotein substrate transport blockade – cell-based (AID 377; in the data active = fluorescence slope change above about 50%); settings: MDR1-expressing cells, fluorescent substrate accumulation slope; stronger effect = higher value; concentration not given here
# Chain of ATP-dependent translocase ABCB1 (Homo sapiens) (P08183 whole entry, looked up): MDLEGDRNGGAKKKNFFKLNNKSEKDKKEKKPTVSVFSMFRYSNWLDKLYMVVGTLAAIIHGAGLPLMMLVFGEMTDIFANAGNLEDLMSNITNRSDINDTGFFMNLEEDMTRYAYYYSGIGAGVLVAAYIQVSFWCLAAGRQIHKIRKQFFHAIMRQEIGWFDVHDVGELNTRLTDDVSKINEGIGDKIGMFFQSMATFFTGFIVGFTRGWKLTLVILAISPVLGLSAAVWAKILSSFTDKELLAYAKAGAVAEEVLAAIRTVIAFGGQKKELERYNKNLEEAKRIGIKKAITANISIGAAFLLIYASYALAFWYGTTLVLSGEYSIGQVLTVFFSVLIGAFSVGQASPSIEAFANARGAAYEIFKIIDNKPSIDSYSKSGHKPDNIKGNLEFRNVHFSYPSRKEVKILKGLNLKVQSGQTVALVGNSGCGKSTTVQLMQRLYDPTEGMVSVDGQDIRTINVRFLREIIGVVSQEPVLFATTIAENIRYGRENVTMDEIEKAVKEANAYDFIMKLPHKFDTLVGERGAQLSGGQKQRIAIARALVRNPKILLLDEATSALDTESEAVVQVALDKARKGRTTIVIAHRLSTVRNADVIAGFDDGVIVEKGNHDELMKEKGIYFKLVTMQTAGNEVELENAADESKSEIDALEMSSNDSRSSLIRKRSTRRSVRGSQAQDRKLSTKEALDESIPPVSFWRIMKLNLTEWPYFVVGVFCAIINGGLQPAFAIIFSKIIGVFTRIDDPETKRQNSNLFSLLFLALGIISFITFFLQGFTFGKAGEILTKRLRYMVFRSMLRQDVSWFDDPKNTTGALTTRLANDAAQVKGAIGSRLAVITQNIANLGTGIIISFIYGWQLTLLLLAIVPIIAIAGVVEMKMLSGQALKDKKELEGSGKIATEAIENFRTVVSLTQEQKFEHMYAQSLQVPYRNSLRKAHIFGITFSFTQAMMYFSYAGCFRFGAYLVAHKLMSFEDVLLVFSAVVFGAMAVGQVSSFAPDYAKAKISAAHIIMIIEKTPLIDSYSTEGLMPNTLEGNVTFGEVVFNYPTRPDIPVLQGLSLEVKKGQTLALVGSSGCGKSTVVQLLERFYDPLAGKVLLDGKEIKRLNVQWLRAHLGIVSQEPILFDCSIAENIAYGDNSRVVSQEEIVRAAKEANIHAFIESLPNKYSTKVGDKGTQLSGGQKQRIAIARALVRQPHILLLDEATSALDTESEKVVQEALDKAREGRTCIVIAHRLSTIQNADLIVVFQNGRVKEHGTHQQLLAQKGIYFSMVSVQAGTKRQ
# [21] = measured here: combination with BGB at IC20, at 0.5 µM
# [22] = measured here: combination with cisplatin at IC20, at 0.5 µM
# [23] = measured here: combo with BGB at IC20, at 0.5 µM
# [24] = measured here: combo with cisplatin at IC20, at 0.5 µM
# [25] = measured here: inhibition with BGB combination, at 0.05 µM
# [26] = measured here: inhibition with cisplatin combination, at 0.05 µM
# [27] = measured here: combination with cisplatin, at 0.5 µM
# [28] = measured here: combination with cisplatin, at 5 µM
# [29] = BGB combination, concentration series, at 5 µM
# [30] = cisplatin combination, concentration series, at 5 µM
# [31] = measured here: combo with BGB IC20
# [32] = measured here: combo with cisplatin IC20
smiles,measurement,setting,value
COc1cc([C@@H]2c3cc4c(cc3[C@@H](O[C@@H]3O[C@@H]5CO[C@@H](c6cccs6)O[C@H]5[C@H](O)[C@H]3O)[C@H]3COC(=O)[C@H]23)OCO4)cc(OC)c1O,AC50,[1],0.332 µM (active)
same,AC50,[2],5.9 µM (active)
same,AC50,[3],9.34 µM (active)
same,inhibition,[4]; at 0.5 µM,5.54% (inactive) and 23.7% (inactive)
same,inhibition,[4]; [21],22% and 28.7%
same,inhibition,[4]; [22],-12.5% and 10.8%
same,inhibition,[5]; at 0.5 µM,96.4% (active) and 98.5% (active)
same,inhibition,[5]; [23],94.6% and 97.5%
same,inhibition,[5]; [24],96.6% and 99.1%
same,inhibition,[6]; at 0.5 µM,18.6% (inactive) and 46.3% (inactive)
same,inhibition,[6]; [25],-23.8% and 2.23%
same,inhibition,[6]; [26],-2.66% and 12.3%
same,inhibition,[7]; at 0.5 µM,-16.4% (inactive) and -13.1% (inactive)
same,inhibition,[7]; [27],-12.1% and -0.448%
same,inhibition,[7]; [28],-6.88% and 18.4%
same,inhibition,[8]; [29],94.5% and 109%
same,inhibition,[8]; at 0.5 µM,16.2% (inactive) and 36.5% (inactive)
same,inhibition,[8]; [30],117% and 124%
same,inhibition,[9],47.8% (inactive) and 52.6% (inactive)
same,inhibition,[9]; [31],42.5% and 54.3%
same,inhibition,[9]; [32],28% and 33.1%
C=C(C)[C@@H]1CC[C@]2(C(=O)O)CC[C@]3(C)[C@H](CC[C@@H]4[C@@]5(C)CC[C@H](O)C(C)(C)[C@@H]5CC[C@]43C)[C@@H]12,AC50,[1],20.9 µM (active)
same,AC50,[2],14.8 µM (active)
same,outcome,[10],inactive
same,outcome,[3],inactive
same,outcome,[11],inactive
O=C(N[C@@H](Cc1ccccc1)C(=O)CCl)OCc1ccccc1,period change,[12],-0.215 h (inactive)
same,inhibition,[13],0% (inactive)
same,fluorescence ratio (interference),[14],1 (inactive)
same,outcome,[15],inactive
CN(N=O)C(=O)NC1C(O)OC(CO)C(O)C1O (stereo not drawn),inhibition,[4]; at 0.5 µM,-39.9% (inactive)
same,inhibition,[4]; [21],-31.6%
same,inhibition,[4]; [22],-51.1%
same,inhibition,[5]; at 0.5 µM,-11.6% (inactive)
same,inhibition,[5]; [23],-2.88%
same,inhibition,[5]; [24],-22.4%
same,inhibition,[6]; at 0.5 µM,-9.59% (inactive)
same,inhibition,[6]; [25],-0.199%
same,inhibition,[6]; [26],-7.77%
same,inhibition,[7]; at 0.5 µM,-6.59% (inactive)
same,inhibition,[7]; [27],-12.5%
same,inhibition,[7]; [28],-15.1%
same,inhibition,[8]; [29],-8.48%
same,inhibition,[8]; at 0.5 µM,-13% (inactive)
same,inhibition,[8]; [30],0.433%
same,inhibition,[9],-2.34% (inactive)
same,inhibition,[9]; [31],-2.11%
same,inhibition,[9]; [32],-7.96%
CN(C)c1nc(N)c(C(=O)N=C(N)N)nc1Cl,period change,[12],-0.18 h (inactive)
same,inhibition,[13],-2% (inactive)
same,fluorescence ratio (interference),[14],1 (inactive)
same,outcome,[15],inactive
CSC(N)=NCCC[C@H](N)C(=O)O,period change,[12],0.125 h (inactive)
same,inhibition,[13],-3% (inactive)
same,fluorescence ratio (interference),[14],1 (inactive)
same,outcome,[15],inactive
C=C(C)C1CC=C(C(=O)O)CC1 (stereo not drawn),period change,[12],0.05 h (inactive)
same,inhibition,[13],2% (inactive)
same,fluorescence ratio (interference),[14],0.9 (inactive)
same,outcome,[15],inactive
C[C@H]1[C@H](C)CC[C@]2(C(=O)O)CC[C@]3(C)C(=CC[C@@H]4[C@@]5(C)CC[C@H](O)C(C)(C)[C@@H]5CC[C@]43C)[C@H]12,AC50,[2],18.6 µM (active)
same,outcome,[11],inactive
NCCCCCCNS(=O)(=O)c1cccc2c(Cl)cccc12,inhibition,[16],-15.2% and 22.6% and 2.95%
same,score,[17],1.04 and 1.62 and 0.88
same,cytochrome c release ratio,[18],1.16 and 0.95 and 1.09
same,inhibition of aggregation,[19],51% and 55.6% and 36.6%
same,period change,[12],0.025 h (inactive)
C=C[C@H]1CN2CCC1C[C@@H]2[C@@H](O)c1ccnc2ccc(OC)cc12 (stereo partly drawn),fluorescence slope change,[20],95% (active)
same,period change,[12],-0.225 h (inactive)
same,inhibition,[13],-1% (inactive)
same,fluorescence ratio (interference),[14],1 (inactive)
same,outcome,[15],inactive
CCOc1ccc2c(c1)C(C)=CC(C)(C)N2,fluorescence slope change,[20],16.6% (inactive)
same,inhibition,[16],14.7%
same,score,[17],0.77
same,cytochrome c release ratio,[18],0.79
same,inhibition of aggregation,[19],25.8%
NC(=NCc1ccccc1)NC(=O)c1nc(Cl)c(N)nc1N,fluorescence slope change,[20],28% (inactive)
same,inhibition,[16],7.39%
same,score,[17],1.09
same,cytochrome c release ratio,[18],0.99
same,inhibition of aggregation,[19],14.3%
same,period change,[12],0.11 h (inactive)
same,inhibition,[13],-1% (inactive)
same,fluorescence ratio (interference),[14],1 (inactive)
same,AC50,[2],18.6 µM (active)
same,outcome,[10],inactive
same,outcome,[15],inactive
